These results are taken from PubChem BioAssay (NCI).

Compounds without any hit were thinned out: in the full panel of roughly 83,000, 20% have a hit.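 Activity criterion: percent growth below 10, measured after cells in 96-well plates were exposed to a single compound concentration for 48 hours.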 Values without a mark were called inactive. Activity calls are given as the source filed them.

Test systems include NCI-H23 lung; NCI-H226 lung; NCI-H322M lung; HOP-62 NSCLC; NCI-H460 lung; HOP-92 NSCLC; NCI-H522 lung; A549/ATCC NSCLC; 786-0 renal; COLO 205 colon; DU-145 prostate; K-562 leukemia; MALME-3M melanoma; MDA-MB-231 breast; RXF 393 renal; SF-268 CNS; SF-295 CNS; SF-539 CNS; UACC-257 melanoma; M14 melanoma.
What all share (assay): NCI-60 one-dose screen, 48 h (100 = growth as untreated, 0 = no growth, -100 = all killed)
What all share (conditions): 10 µM

Consider `COc1ccccc1[C@H]1C(C(=O)c2ccc(Cl)cc2)C2(N[C@@H]1c1ccccc1)C(=O)Nc1ccc(Cl)cc12` (stereo not given in full), for which the growth in the experiment on NCI-H23 lung was -1.97% (active); in the experiment on NCI-H226 lung, 4.06% (active); in the experiment on NCI-H322M lung, 32.9%; in the experiment on HOP-62 NSCLC it was 26%; with NCI-H460 lung, 8.58% (active); with HOP-92 NSCLC, 7.15% (active). The growth in the experiment on NCI-H522 lung is -5.89% (active); in the experiment on A549/ATCC NSCLC it was 15.8%; in the experiment with 786-0 renal it was 8.8% (active); in the experiment with COLO 205 colon it was -69.7% (active); with DU-145 prostate, 10.5%; in the experiment with K-562 leukemia, 1.21% (active). Further, the growth with MALME-3M melanoma is -24.8% (active); in the experiment with MDA-MB-231 breast it was 4.86% (active); in the experiment with RXF 393 renal, -29.4% (active); in the experiment with SF-268 CNS, 26.3%; in the experiment on SF-295 CNS, 2.46% (active); with SF-539 CNS it was -16.6% (active). In addition, the growth was 22.4% in the experiment with UACC-257 melanoma and 28.4% in the experiment on M14 melanoma.

For the compound `COc1ccc(N(C)c2cc(C#N)nc3ccccc23)cc1N`, the growth with NCI-H23 lung was 9.56% (active); in the experiment with NCI-H226 lung, 25.4%; in the experiment with NCI-H322M lung, 47.9%; with HOP-62 NSCLC, 36.2%; with NCI-H460 lung, 0.907% (active); in the experiment with HOP-92 NSCLC, 58.1%. Also, the growth in the experiment with NCI-H522 lung was -25.9% (active); in the experiment with A549/ATCC NSCLC, 17.8%; in the experiment on 786-0 renal, 22.6%; in the experiment with COLO 205 colon, -76.8% (active); in the experiment on DU-145 prostate, 20.3%; in the experiment with K-562 leukemia it was 10.7%. The growth is 62.1% with MALME-3M melanoma; 12.2% in the experiment with MDA-MB-231 breast; 57.2% with RXF 393 renal; 22% in the experiment on SF-268 CNS; 15.8% in the experiment on SF-295 CNS; -23.7% (active) with SF-539 CNS. The growth in the experiment with UACC-257 melanoma is 63.3%; with M14 melanoma it was 26.5%.

Regarding `CC1=N/C(=C\c2ccc(N(C)C)cc2)C(=O)N1CCc1ccc(S(N)(=O)=O)cc1`, the growth in the experiment with NCI-H23 lung was 98.5%; in the experiment with NCI-H226 lung, 98.3%; with NCI-H322M lung, 107%; in the experiment on HOP-62 NSCLC, 84.4%; in the experiment with NCI-H460 lung, 107%; in the experiment with HOP-92 NSCLC it was 96.5%. For the same compound, the growth in the experiment with NCI-H522 lung was 87.2%; in the experiment on A549/ATCC NSCLC, 93.2%; in the experiment on 786-0 renal it was 101%; with COLO 205 colon, 113%; in the experiment with DU-145 prostate, 112%; in the experiment with K-562 leukemia, 90.6%. The growth was 93.4% in the experiment with MALME-3M melanoma; 96.4% with MDA-MB-231 breast; 88.9% with RXF 393 renal; 102% with SF-268 CNS; 99.7% with SF-295 CNS; 98% with SF-539 CNS. In addition, the growth in the experiment with UACC-257 melanoma was 87.1%; with M14 melanoma it was 97.3%.

For `N#Cc1c(NC(=O)c2cccc(C(F)(F)F)c2)sc2c1CCC(O)=C2`, the growth in the experiment with NCI-H23 lung is 22.3%; in the experiment on NCI-H226 lung, 54.7%; in the experiment with NCI-H322M lung, 49.2%; with HOP-62 NSCLC, 55%; with NCI-H460 lung, 30.3%; in the experiment with HOP-92 NSCLC it was 11.2%. For the same compound, the growth was 11.2% with NCI-H522 lung; 35.7% in the experiment with A549/ATCC NSCLC; 62.1% with 786-0 renal; 90.2% in the experiment with COLO 205 colon; 50.1% in the experiment on DU-145 prostate; 14.5% in the experiment on K-562 leukemia. For the same compound, the growth with MALME-3M melanoma is 19.3%; in the experiment with MDA-MB-231 breast, 39.6%; in the experiment with RXF 393 renal, 50.7%; in the experiment on SF-268 CNS it was 38.6%; with SF-295 CNS, 35.3%; with SF-539 CNS, 48.1%. In addition, the values for the growth with UACC-257 melanoma and in the experiment on M14 melanoma were 30.1% and 36.8%, respectively.

With `COc1ccc2[nH]c(=O)c(CSc3nccc(-c4ccc(Cl)cc4)n3)cc2c1`, the growth in the experiment with NCI-H23 lung was 33.9%; in the experiment on NCI-H226 lung, -26.1% (active); in the experiment with NCI-H322M lung it was 44.9%; with HOP-62 NSCLC it was 32.9%; in the experiment on NCI-H460 lung, 9.38% (active); in the experiment with HOP-92 NSCLC, 4.58% (active). Also, the growth in the experiment with NCI-H522 lung is -32.2% (active); in the experiment on A549/ATCC NSCLC it was 2.57% (active); with 786-0 renal it was -28.6% (active); in the experiment with COLO 205 colon, 20.5%; in the experiment on DU-145 prostate, 44.8%; in the experiment with K-562 leukemia, 23.2%. In addition, the growth in the experiment on MALME-3M melanoma was 46.4%; in the experiment with MDA-MB-231 breast, 18.4%; with RXF 393 renal, -23.7% (active); in the experiment on SF-268 CNS, 28.8%; in the experiment on SF-295 CNS, -20.3% (active); with SF-539 CNS it was -70.3% (active). Also, the growth with UACC-257 melanoma is 6.77% (active); with M14 melanoma, 55.2%.

With `O=C1Nc2cc(-c3ccc(NC(=O)c4cccc([N+](=O)[O-])c4)cc3)ccc2/C1=C/c1ccc[nH]1`, the growth in the experiment with NCI-H23 lung is 71.6%; with NCI-H226 lung, 76.7%; with NCI-H322M lung, 102%; with HOP-62 NSCLC, 94.9%; in the experiment with NCI-H460 lung, 103%; in the experiment on HOP-92 NSCLC it was 109%. Besides, the growth is 84.3% in the experiment with NCI-H522 lung; 94.5% in the experiment on A549/ATCC NSCLC; 103% with 786-0 renal; 42.9% in the experiment on COLO 205 colon; 67.7% with DU-145 prostate; 93.7% in the experiment with K-562 leukemia. Further, the growth in the experiment on MALME-3M melanoma was 98.7%; with MDA-MB-231 breast, 86.6%; in the experiment with RXF 393 renal, 83.7%; with SF-268 CNS, 98.4%; in the experiment on SF-295 CNS, 83.5%; with SF-539 CNS, 89.2%. In addition, the values for the growth in the experiment with UACC-257 melanoma and in the experiment with M14 melanoma were 97.1% and 102%, respectively.

On to `O=C(Nc1cccc(-c2cn(-c3ccc4oc(=O)ccc4c3)nn2)c1)Nc1cc(C(F)(F)F)cc(C(F)(F)F)c1`, for which the growth with NCI-H23 lung is 4.21% (active); in the experiment on NCI-H226 lung it was 33.4%; with NCI-H322M lung, 34.4%; with HOP-62 NSCLC, 1.89% (active); with NCI-H460 lung it was 27.8%; with HOP-92 NSCLC it was -28.1% (active). The growth in the experiment on NCI-H522 lung was 21.8%; in the experiment on A549/ATCC NSCLC it was 21.8%; with 786-0 renal it was 29.3%; in the experiment on COLO 205 colon, 44.3%; with DU-145 prostate, 30.2%; in the experiment with K-562 leukemia it was 9.1% (active). Moreover, the growth is 29.8% in the experiment on MALME-3M melanoma; 34.7% with MDA-MB-231 breast; -5.05% (active) with RXF 393 renal; 62.2% in the experiment with SF-268 CNS; -45.7% (active) in the experiment on SF-295 CNS; 19.1% with SF-539 CNS. The growth with UACC-257 melanoma is 50.2%; in the experiment on M14 melanoma it was 55.5%.

Turning to `N#Cc1c(NC(=O)c2ccc(C(F)(F)F)cc2C(F)(F)F)sc2c1CCC(=O)C2`, the growth in the experiment on NCI-H23 lung was -50% (active); in the experiment on NCI-H226 lung it was -7.56% (active); with NCI-H322M lung, 12.4%; in the experiment with HOP-62 NSCLC it was 7.49% (active); in the experiment with NCI-H460 lung, 12%; in the experiment on HOP-92 NSCLC, -61.5% (active). Further, the growth in the experiment with NCI-H522 lung was -72.5% (active); in the experiment with A549/ATCC NSCLC, 9.8% (active); with 786-0 renal, 4.38% (active); in the experiment with COLO 205 colon, -73.3% (active); with DU-145 prostate, 23.9%; in the experiment with K-562 leukemia it was 2.16% (active). Also, the growth with MALME-3M melanoma is -86.8% (active); with MDA-MB-231 breast it was -74.4% (active); with RXF 393 renal, -59% (active); in the experiment on SF-268 CNS, 27.1%; in the experiment on SF-295 CNS, -21.7% (active); with SF-539 CNS, -80.2% (active). The growth is -64.8% (active) with UACC-257 melanoma and -50.3% (active) in the experiment with M14 melanoma.
